HEK cytotox = HEK 293 cell cytotoxicity | HEK 293 viability, ATP luminescence (CellTiter-Glo), 48-72 h | 94,000 compounds, 6.6% hits | Potency, µM (top dose mostly 115 µM), for the others: at the highest dose activity change, negative = cytotoxicity, hits mostly inhibitors; note: nearly all actives have a fitted effect of over 60% in size
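Pintool-delivered compounds were incubated with HEK 293 cells (250 cells/well) at 37 degree Celsius for 48 or 72 hr. ATP-dependent luminescence (CellTiter-Glo) then reported remaining viable cells.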
NPR1 antag = human Npr1 receptor antagonism | 76,000 compounds, 1.6% hits | HEK293 hNpr1 GloSensor cGMP, ANP-stimulated luminescence | Potency, µM (series often up to 46.3 µM), without a hit: at the top dose activity change, negative = inhibition, usual class: inhibitors; calls by dose curve; note: nearly all actives have a fitted effect of over 60% in size
Target sequence (P16066 whole entry, looked up): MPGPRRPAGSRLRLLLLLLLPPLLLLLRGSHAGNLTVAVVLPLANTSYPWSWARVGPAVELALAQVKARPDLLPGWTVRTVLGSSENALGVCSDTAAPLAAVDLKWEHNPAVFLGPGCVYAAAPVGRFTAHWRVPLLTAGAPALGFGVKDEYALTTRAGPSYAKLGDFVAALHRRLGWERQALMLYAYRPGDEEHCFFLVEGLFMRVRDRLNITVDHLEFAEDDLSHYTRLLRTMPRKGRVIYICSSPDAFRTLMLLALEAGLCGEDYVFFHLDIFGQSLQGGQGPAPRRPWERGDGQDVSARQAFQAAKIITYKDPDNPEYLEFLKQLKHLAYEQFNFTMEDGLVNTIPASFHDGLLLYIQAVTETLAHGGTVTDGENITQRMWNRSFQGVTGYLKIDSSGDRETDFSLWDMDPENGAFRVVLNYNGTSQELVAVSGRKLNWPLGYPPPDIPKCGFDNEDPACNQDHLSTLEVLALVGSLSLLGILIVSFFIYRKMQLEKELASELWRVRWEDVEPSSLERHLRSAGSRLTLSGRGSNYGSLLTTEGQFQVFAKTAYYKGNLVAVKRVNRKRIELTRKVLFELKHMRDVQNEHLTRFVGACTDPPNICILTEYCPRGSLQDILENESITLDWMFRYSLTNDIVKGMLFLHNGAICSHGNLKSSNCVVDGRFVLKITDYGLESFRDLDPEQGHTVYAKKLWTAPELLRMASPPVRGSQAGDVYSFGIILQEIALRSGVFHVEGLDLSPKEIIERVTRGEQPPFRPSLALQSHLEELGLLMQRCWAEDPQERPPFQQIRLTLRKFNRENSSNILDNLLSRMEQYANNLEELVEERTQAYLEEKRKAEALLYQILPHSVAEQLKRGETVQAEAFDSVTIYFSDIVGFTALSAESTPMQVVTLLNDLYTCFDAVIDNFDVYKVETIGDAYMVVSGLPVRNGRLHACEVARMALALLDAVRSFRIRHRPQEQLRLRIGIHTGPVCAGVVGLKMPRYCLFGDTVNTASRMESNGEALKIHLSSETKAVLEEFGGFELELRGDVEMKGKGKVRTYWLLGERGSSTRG
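Compound pre-incubated 30 min at room temperature on GloSensor-loaded HEK293 cells stably carrying hNpr1 and the pGS-40F cGMP biosensor. Stimulation uses hNppA at 0.1 nM final; luminescence is taken at baseline and 20 min post-agonist.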
FLuc inh = inhibitors of firefly (Photinus pyralis) luciferase. purified P. pyralis luciferase, luminescence, biochemical. Potency, µM (highest dose often 115 µM), most hits filed as inhibitors. 76,000 compounds, 2.5% hits; note: nearly all actives have a fitted effect of over 65% in size
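Cell-free enzyme assay, 10nM P. pyralis luciferase, luciferin and ATP each at 10uM. Inhibition profiled over a 6-point titration, read as luminescence.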
NIH3T3 tox = kills NIH 3T3 cells. NIH 3T3 viability, CellTiter-Glo ATP luminescence, 48-72 h. Potency, µM (doses to about 96.7 µM), inactives show at the top dose activity change, negative = cytotoxicity, actives largely listed as inhibitors. 94,000 compounds, 4.3% hits; note: nearly all actives have a fitted effect of over 55% in size
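Viability of NIH 3T3 cells after 48 or 72 hr compound treatment at 37 °C was assessed by CellTiter-Glo, with luminescence imaged following a 10 min room-temperature step.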
Numbers without * were called inactive; i = inactive; ? = inconclusive; · = no result given; ! = a repeat was not active; [ ] = another dose, or the depositor's remark. Sampled rows, rich in hits. Any-hit rate of the full collection: about 11%. Unless noted, calls come from the whole dose curve; as a rule, active = well fitted curve in the direction sought with a large enough effect; inconclusive = small, poorly fitted or top-dose-only effect, or another doubt; inactive = no such curve, though single readings can be large; an effect the other way counts as inactive or inconclusive. % is set by controls: 0 for no effect and ±100 for the full control effect; potency is the fitted concentration of half-maximal effect.

SMILES	HEK cytotox	NPR1 antag	FLuc inh	NIH3T3 tox
O=C(NCCCc1ccccc1)C1CCCN1C(=O)c1cccc(-c2ccccn2)c1 (stereo not given)	-12%	·	·	-34%
O=C(N[C@H]1CO[C@H]2[C@@H]1OC[C@@H]2n1nnnc1-c1ccc2c(c1)OCO2)c1ccccc1	79µM*	?	i	?
COCCN[C@@H]1C[C@@H]2c3[nH]c4ccccc4c3C[C@@H](C(=O)OC)N2[C@H](c2ccc(C(F)(F)F)cc2)C1	35µM*	-2%	i	45µM*
CC(=O)NCCNC(=O)c1ccc(-c2cccc(C(F)(F)F)c2)cc1	?	·	·	-28%
Cc1nn(-c2ccc(F)cc2)c(Oc2ccccc2F)c1CCC(=O)N(C)C(C)C	35µM*	-16%	i	?
COc1ccc(N2CCN(c3nc(C(=O)NCc4ccc(F)cc4F)cs3)CC2)cc1	35µM*	?	i	?
COc1ccc(C(=O)N[C@@H]2CN(Cc3ccccc3)C[C@H]2CN(C)C)cc1	5.6µM*	·	·	?
CCOc1ccc(S(=O)(=O)N2CCCN(C)c3ccccc32)cc1	?	-18%	i	?
CCNc1nccc(N2CCC(CC(=O)NCc3ccccc3F)CC2)n1	40µM*	-8%	i	?
Cn1cc(CN2Cc3ccc(C(=O)Nc4ccc(F)cc4)cc3OCC2=O)cn1	?	-5%[70.6 µM]	i	-25%[138 µM]
O=C(Nc1ccc(-c2cccc(F)c2)cc1)C1CCCN1Cc1ccc(CO)o1 (stereo not given)	35µM*	-19%	?	?
CC(C)CCN1CCOc2cc(C(=O)NCCOc3ccccc3)ccc2C1	100µM*	-11%[70.6 µM]	i	?
c1cncc(Nc2cc3c(cn2)CN(Cc2c[nH]c4ccccc24)CCN3)c1	112µM*	-23%[70.6 µM]	?	?
COc1ccc(CN2CCN(c3ccnc(C)n3)CC2CCO)c(C)c1C (stereo not given)	?	4%	i	-13%
COC(=O)[C@H](Cc1ccc(OC)cc1)NC(=O)[C@H]1CN(C(C)=O)CCN1S(=O)(=O)c1ccccc1	i	3%	i	45µM*
CNC(=O)C1CCN(Cc2ccccc2-c2cccnc2)CC1	i	·	·	3%[138 µM]
COc1ccccc1CNC[C@H]1Cn2c(-c3ccccc3)cnc2CO1	?	-24%[70.6 µM]	i	-27%[138 µM]
COCC(=O)N1CCN(c2nccc(Nc3ccccc3OC)n2)CC1	i	·	·	-26%
O=C(Nc1ccc2c(N3CCOCC3)ncnc2c1)c1ccc(Br)o1	40µM*	3%	i	?
CC(=O)N1CCC(C(=O)N2CCCC2c2nc3ccncc3[nH]2)CC1 (stereo not given)	i	·	·	5%
COCCN1CCN(C[C@@H]2C=C(C)[C@H](Cc3nnc(C)o3)C[C@H]2C(C)C)CC1	89µM*	-3%[70.6 µM]	i	?
CC1=C[C@@H](CN)[C@H](C(C)C)C[C@H]1Cc1nc2ccc(C)cc2[nH]1	45µM*	-18%[70.6 µM]	i	40µM*
CCOc1ccc(NC(=O)Cn2c(Nc3cc(C)cc(C)c3)nc(C)cc2=O)cc1	?	-27%	i	32µM*
CNC(=O)c1cc(C)nc2onc(C3CCN(C(=O)Nc4ccccc4)C3)c12 (stereo not given)	i	·	·	-2%
COc1ccc(Cl)cc1-c1ccc2c(c1)C(=O)N1CC[C@H](N)C[C@H]1C(=O)N2	25µM*	-16%[70.6 µM]	i	32µM*
SMILES	HEK cytotox	NPR1 antag	FLuc inh	NIH3T3 tox
O=C(c1ccccc1F)N1CCCC(C(=O)N2CCC(N3Cc4cccn4C3=O)CC2)C1 (stereo not given)	?	·	·	-29%
COC1C(=O)N(c2cccc(F)c2)C12CCN(C(=O)Nc1ccccc1)CC2 (stereo not given)	-27%	1%	i	?
O=C1CCN(C(=O)c2ccco2)CCCC(c2nc(-c3ccccc3)no2)CCN1 (stereo not given)	-28%	-5%	28µM*	-5%
COc1ccc(F)cc1-c1ccc(CN2CCC(N[S+](=O)([O-])c3c(C)noc3C)C2)cc1 (stereo not given)	45µM*	·	·	?
CCc1nc2c(c(-c3ccc(O)cc3)n1)CN(C(=O)c1cccc(Cl)c1)CC2	-10%	·	·	-28%
O=C(C1CCCN1C(=O)c1ccccc1F)N1CCC(N2CCCC2=O)CC1 (stereo not given)	-5%	·	·	-17%
CC1Oc2ccc(NC(=O)c3cccs3)cc2CN(Cc2ccccc2)C1=O (stereo not given)	25µM*	-13%	i	?
O=C(NC1CCN(c2cc(-c3ccc(F)cc3)[nH]n2)CC1)c1ccc(OC(F)(F)F)cc1	20µM*	-20%	i	28µM*
CCOC(=O)c1ccc(NC(=O)c2ccc3c(c2)N(CC)C2CCCN2C3=O)cc1 (stereo not given)	?	-4%	i	-40%
FC1CCN(Cc2cn(Cc3ccccc3)nc2-c2cc3ccccc3o2)CC1	32µM*	-3%	i	?
COc1ccc(C(=O)N2CCCC(c3nn(C)c(=O)n3C(C)C)C2)cc1OC (stereo not given)	-17%	·	·	-26%
O=C(NC1CCCC1)N1CCCC(C(=O)N2CCC(c3nc4ccncc4[nH]3)CC2)C1 (stereo not given)	i	·	·	-3%
COc1cc(CNc2nccc3c(=O)cc(N4CCOCC4)oc23)cc(OC)c1	-14%[172 µM]	-2%[70.6 µM]	i	89µM*
COc1ccc(C)cc1NC(=O)Cn1c(-c2ccc(F)cc2)nc(C)c(CCO)c1=O	79µM*	4%	i	-13%
O=C(NC1CC1)c1cc(C2CC2)nc2c1c(C1CCCN1)nn2-c1ccccc1 (stereo not given)	79µM*	·	·	32µM*
CN(c1ccccc1)c1cc(=O)c2ccnc(N3CCN(c4ccccn4)CC3)c2o1	35µM*	-13%[70.6 µM]	i	?
COCCNC(=O)c1nc2sccn2c1-c1ccncc1	-28%[172 µM]	·	·	-8%[138 µM]
COc1cccc(Nc2cnc3ccc(-c4ccc(F)cc4)nn23)c1	100µM*	-15%[70.6 µM]	i	?
Cc1noc(C)c1-c1cc2c(cc(C)n2C)c(-c2cccc(CO)c2)n1	?	-20%[70.6 µM]	i	45µM*
O=C(O)C1(c2ccccc2)CCN(S(=O)(=O)c2ccccc2)CC1	i	·	·	79µM*
COc1ncccc1-c1cc(-c2ccncc2)c2cncn2c1	?	2%[70.6 µM]	i	28µM*
O=C(NCc1ccc(Cl)cc1)c1cc(-c2ccc(Cl)cc2Cl)c2nncn2n1	?	·	·	35µM*
CC(=O)N1CCN(C(=O)c2ccc3nnc(-c4ccoc4)n3c2)CC1	-1%	·	·	-7%
COc1cccc(-c2ccc(CN)cc2)c1	-29%[172 µM]	·	·	?

High-throughput results (PubChem BioAssay)
